Our source for the inhibition values is ChEMBL document CHEMBL1961873, “Compounds: GSK PKIS; Assays: Nanosyn kinase panel” (2012).

As usually defined, the inhibition is the relative decrease from the control value, in per cent.

Assay [1] deals with T1, Aurora kinase A (Homo sapiens) (UniProt O14965).
T1 sequence (whole entry): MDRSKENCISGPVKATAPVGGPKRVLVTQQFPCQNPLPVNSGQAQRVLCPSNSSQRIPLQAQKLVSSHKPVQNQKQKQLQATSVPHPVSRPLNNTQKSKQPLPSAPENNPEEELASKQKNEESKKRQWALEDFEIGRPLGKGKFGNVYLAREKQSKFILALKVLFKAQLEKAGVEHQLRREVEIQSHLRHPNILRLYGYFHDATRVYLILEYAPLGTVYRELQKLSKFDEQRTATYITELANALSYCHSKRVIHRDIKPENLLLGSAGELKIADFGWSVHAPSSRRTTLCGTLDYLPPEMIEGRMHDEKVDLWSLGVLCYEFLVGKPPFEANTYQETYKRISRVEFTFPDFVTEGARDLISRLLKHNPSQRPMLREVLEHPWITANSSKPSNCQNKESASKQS
As to conditions: at 1 µM.

In assay [2] the target is Aurora kinase B (Homo sapiens) (UniProt Q96GD4). As to conditions: at 0.1 µM.
Chain of Aurora kinase B (Homo sapiens) (Q96GD4 whole entry): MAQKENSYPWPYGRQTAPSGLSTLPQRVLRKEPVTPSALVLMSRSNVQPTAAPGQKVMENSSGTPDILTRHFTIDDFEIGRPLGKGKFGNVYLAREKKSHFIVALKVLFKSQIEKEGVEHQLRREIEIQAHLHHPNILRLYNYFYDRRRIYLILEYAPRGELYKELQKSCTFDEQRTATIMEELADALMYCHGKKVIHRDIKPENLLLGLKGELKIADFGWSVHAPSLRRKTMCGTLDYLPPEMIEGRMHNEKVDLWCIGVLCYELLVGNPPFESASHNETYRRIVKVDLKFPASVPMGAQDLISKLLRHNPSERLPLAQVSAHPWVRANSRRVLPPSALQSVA
Assay [3] has the same target. As to conditions: at 1 µM.
The target of assay [4] is T2, Aurora kinase C (Homo sapiens) (UniProt Q9UQB9).
T2 sequence (whole entry): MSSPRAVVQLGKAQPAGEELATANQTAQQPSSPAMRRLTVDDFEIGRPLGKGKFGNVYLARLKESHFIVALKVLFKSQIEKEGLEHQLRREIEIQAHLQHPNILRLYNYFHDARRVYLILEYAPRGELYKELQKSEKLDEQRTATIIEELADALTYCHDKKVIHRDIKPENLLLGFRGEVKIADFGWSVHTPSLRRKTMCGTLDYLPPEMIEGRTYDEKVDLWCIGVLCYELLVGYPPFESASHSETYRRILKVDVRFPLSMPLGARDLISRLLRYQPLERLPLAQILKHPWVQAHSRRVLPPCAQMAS
Particulars: at 0.1 µM.

Assay [5] concerns the target T2, Aurora kinase C (Homo sapiens). As to conditions: at 1 µM.
Assay [6] concerns the target Serine/threonine-protein kinase 10 (Homo sapiens) (UniProt O94804). As to conditions: at 0.1 µM.
Assay [7] has the same target. Particulars: at 1 µM.
In assay [8] the target is T3, Mitogen-activated protein kinase kinase kinase kinase 2 (Homo sapiens) (UniProt Q12851).
T3 sequence (whole entry): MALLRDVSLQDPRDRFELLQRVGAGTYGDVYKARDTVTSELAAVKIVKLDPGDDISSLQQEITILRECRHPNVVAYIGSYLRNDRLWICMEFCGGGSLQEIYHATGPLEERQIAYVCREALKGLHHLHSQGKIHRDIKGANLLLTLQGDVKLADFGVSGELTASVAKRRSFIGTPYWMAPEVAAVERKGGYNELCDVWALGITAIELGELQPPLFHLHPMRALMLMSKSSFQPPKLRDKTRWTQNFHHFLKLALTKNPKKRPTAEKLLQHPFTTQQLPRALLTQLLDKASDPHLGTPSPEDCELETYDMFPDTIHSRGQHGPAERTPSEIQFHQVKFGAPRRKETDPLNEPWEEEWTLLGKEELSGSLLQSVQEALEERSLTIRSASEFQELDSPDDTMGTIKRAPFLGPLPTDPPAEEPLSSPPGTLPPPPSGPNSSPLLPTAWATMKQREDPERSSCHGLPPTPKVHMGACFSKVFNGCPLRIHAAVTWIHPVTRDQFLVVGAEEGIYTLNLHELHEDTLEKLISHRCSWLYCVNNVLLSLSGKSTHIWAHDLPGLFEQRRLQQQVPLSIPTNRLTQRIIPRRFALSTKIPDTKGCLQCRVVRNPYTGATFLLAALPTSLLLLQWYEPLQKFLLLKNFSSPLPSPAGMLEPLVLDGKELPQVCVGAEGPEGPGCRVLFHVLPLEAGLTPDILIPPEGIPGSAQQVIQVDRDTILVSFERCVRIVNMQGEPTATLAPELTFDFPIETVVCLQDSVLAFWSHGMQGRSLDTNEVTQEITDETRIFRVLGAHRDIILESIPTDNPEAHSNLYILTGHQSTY
As to conditions: at 0.1 µM.

Assay [9] has as its target T3, Mitogen-activated protein kinase kinase kinase kinase 2 (Homo sapiens). Particulars: at 1 µM.
In assay [10] the target is Mitogen-activated protein kinase kinase kinase kinase 4 (Homo sapiens) (UniProt O95819). Particulars: at 0.1 µM.
Chain of Mitogen-activated protein kinase kinase kinase kinase 4 (Homo sapiens) (O95819 2-1239 limits assumed): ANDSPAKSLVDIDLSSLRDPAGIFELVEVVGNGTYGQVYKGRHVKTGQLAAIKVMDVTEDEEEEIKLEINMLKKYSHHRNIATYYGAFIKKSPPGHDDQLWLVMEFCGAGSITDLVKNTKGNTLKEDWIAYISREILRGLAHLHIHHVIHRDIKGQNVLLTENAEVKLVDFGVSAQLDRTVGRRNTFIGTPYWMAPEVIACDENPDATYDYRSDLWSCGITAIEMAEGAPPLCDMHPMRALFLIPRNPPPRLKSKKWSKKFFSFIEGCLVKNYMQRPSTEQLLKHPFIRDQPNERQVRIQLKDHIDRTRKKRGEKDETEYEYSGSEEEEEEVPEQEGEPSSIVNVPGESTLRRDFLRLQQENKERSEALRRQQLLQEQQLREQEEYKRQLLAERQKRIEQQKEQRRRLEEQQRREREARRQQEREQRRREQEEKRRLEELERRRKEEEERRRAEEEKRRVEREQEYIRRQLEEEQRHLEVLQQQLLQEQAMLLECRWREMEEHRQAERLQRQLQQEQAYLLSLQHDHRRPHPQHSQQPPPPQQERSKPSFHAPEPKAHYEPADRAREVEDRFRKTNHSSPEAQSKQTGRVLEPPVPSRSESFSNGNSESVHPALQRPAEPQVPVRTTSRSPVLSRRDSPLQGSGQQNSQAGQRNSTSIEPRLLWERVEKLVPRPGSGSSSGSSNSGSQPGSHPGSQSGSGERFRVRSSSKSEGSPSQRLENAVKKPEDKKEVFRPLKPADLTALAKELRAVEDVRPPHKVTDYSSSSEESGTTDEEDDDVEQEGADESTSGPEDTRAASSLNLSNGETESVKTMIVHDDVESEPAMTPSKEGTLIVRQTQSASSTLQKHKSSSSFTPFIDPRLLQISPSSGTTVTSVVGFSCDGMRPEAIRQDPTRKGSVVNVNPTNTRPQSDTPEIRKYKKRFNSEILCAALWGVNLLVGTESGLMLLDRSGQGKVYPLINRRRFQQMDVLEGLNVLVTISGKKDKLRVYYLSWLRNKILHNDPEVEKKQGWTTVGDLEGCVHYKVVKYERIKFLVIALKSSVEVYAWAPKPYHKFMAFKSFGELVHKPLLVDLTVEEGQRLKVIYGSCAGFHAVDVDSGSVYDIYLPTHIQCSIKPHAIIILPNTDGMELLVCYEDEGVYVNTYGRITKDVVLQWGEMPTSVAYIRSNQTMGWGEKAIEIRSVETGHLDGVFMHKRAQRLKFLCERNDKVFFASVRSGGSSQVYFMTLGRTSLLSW
Assay [11] shares this target. Particulars: at 1 µM.
For assay [12], the target named is Dual specificity mitogen-activated protein kinase kinase 1 (Homo sapiens) (UniProt Q02750). As to conditions: at 0.1 µM.
Chain of Dual specificity mitogen-activated protein kinase kinase 1 (Homo sapiens) (Q02750 whole entry): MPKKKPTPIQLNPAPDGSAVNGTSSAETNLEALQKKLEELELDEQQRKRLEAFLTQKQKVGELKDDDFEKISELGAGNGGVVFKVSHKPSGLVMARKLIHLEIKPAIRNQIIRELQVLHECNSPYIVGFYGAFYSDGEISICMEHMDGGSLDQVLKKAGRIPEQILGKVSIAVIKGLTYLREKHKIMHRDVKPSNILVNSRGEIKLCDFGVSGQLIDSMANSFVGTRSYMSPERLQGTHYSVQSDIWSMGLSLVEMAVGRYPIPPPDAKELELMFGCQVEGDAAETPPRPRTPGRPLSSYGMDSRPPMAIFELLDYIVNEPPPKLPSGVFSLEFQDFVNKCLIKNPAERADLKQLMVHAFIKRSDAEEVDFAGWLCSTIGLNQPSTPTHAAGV
For assay [13] the target is unchanged. As to conditions: at 1 µM.
The target in assay [14] is Misshapen-like kinase 1 (Homo sapiens) (UniProt Q8N4C8). Particulars: at 0.1 µM.
Chain of Misshapen-like kinase 1 (Homo sapiens) (Q8N4C8 whole entry, looked up): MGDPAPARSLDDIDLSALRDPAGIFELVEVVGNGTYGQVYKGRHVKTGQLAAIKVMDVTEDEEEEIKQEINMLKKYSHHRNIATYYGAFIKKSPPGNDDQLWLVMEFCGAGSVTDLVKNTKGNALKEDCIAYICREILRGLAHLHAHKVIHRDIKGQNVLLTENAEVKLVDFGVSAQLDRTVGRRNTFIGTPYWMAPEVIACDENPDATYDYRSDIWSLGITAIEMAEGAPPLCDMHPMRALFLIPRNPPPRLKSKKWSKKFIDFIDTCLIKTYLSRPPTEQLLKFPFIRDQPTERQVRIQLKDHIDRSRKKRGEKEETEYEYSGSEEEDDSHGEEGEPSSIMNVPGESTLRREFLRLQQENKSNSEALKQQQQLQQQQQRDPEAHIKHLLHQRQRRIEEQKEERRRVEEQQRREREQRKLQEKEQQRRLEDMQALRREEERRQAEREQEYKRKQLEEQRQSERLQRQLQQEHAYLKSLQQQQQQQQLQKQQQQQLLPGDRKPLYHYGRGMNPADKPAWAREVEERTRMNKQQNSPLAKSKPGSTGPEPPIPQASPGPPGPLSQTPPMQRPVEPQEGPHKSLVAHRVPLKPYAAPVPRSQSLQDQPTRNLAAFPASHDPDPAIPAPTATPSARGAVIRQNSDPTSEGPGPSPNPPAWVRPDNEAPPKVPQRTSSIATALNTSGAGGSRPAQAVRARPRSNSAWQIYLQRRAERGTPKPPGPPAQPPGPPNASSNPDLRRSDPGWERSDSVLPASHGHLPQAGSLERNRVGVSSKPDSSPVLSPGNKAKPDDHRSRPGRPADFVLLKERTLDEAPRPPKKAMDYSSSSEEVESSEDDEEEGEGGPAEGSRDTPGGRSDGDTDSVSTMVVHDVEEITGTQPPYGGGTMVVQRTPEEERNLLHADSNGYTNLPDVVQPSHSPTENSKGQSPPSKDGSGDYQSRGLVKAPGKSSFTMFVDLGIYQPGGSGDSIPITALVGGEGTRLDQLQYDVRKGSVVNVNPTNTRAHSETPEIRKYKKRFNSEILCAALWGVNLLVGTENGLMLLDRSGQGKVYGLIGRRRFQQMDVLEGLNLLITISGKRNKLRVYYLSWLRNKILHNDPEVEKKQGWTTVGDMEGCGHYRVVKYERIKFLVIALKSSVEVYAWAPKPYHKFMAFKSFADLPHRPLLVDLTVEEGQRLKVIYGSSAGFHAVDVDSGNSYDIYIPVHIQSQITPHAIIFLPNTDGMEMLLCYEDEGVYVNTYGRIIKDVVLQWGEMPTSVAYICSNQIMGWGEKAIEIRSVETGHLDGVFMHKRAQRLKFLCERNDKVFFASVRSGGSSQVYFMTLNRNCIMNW
Assay [15] shares this target. As to conditions: at 1 µM.
The target of assay [16] is T4, Serine/threonine-protein kinase 4 (Homo sapiens) (UniProt Q13043).
T4 sequence (whole entry): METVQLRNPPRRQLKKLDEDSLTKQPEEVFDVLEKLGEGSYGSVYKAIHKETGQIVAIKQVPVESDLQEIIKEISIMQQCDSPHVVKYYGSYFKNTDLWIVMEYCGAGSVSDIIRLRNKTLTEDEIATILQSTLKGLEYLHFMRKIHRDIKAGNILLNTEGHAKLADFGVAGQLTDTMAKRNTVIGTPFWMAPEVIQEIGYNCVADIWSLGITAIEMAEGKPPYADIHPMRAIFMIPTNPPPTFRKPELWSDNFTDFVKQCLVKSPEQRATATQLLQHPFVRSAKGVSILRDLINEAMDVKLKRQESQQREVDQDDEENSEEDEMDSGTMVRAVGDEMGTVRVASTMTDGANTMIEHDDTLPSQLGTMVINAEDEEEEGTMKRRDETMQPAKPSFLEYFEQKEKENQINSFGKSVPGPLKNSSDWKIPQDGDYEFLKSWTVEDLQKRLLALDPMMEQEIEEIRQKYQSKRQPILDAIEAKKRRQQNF
As to conditions: at 0.1 µM.

Assay [17] has as its target T4, Serine/threonine-protein kinase 4 (Homo sapiens). Particulars: at 1 µM.
Assay [18] addresses T5, Serine/threonine-protein kinase 3 (Homo sapiens) (UniProt Q13188).
T5 sequence (whole entry): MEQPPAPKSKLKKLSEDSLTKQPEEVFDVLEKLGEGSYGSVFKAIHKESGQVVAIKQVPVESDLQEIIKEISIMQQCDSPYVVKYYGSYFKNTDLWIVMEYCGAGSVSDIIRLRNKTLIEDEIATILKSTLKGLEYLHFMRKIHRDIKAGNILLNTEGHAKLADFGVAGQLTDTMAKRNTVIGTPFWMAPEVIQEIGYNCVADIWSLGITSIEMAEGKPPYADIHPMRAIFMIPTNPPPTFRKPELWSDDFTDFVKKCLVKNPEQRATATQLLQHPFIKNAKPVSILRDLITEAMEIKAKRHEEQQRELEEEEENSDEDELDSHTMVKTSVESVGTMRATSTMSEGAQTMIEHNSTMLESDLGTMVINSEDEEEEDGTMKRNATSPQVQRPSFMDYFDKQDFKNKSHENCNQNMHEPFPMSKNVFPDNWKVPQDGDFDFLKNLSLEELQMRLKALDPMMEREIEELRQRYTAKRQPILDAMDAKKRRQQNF
Particulars: at 0.1 µM.

For assay [19], the target named is T5, Serine/threonine-protein kinase 3 (Homo sapiens). As to conditions: at 1 µM.
Assay [20] deals with Serine/threonine-protein kinase 26 (Homo sapiens) (UniProt Q9P289). Particulars: at 0.1 µM.
Chain of Serine/threonine-protein kinase 26 (Homo sapiens) (Q9P289 2-416 limits assumed): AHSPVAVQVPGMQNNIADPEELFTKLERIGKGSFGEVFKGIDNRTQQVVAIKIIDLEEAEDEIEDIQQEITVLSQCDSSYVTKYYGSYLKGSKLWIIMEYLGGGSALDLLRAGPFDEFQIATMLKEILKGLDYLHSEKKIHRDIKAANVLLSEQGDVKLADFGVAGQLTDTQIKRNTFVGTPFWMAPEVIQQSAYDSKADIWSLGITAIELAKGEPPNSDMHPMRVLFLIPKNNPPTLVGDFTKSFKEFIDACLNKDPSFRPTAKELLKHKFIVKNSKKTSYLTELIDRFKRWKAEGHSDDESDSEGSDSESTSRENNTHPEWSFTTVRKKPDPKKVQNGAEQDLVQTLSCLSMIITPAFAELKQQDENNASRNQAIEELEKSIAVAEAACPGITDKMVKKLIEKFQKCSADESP

Chain of Serine/threonine-protein kinase 10 (Homo sapiens) (O94804 whole entry, looked up): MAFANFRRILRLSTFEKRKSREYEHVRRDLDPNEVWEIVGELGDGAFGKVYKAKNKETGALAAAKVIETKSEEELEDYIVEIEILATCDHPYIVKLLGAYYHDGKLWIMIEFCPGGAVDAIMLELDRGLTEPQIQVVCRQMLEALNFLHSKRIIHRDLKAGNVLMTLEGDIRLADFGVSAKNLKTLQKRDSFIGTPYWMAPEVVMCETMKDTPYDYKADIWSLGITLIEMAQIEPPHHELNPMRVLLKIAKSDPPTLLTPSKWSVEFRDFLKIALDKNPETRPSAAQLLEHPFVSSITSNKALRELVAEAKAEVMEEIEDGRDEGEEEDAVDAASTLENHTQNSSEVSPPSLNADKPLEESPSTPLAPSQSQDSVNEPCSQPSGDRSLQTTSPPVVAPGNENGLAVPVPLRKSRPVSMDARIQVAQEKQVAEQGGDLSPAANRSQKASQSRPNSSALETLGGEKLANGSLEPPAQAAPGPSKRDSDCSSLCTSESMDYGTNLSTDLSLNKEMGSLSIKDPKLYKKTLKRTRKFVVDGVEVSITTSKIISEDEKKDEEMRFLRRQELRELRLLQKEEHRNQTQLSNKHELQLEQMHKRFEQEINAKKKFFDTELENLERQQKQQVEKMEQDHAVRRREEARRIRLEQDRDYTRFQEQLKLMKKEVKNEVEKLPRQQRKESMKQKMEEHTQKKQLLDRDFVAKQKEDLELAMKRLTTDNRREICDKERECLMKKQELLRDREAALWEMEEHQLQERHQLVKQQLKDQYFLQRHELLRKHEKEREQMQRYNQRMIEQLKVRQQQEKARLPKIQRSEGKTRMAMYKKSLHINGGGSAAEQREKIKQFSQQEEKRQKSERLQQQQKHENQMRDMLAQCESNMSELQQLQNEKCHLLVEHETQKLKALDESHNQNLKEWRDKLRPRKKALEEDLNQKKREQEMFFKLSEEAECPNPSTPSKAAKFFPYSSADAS

As to `Cc1ccc(O)cc1Nc1ccnc2ccc(S(C)(=O)=O)cc12`, the inhibition in assay [1] is 6.17%; in assay [2] it was 2.16%; in assay [3], 5.99%; in assay [4] it was 0.93%; in [5], -0.69%; in assay [6], 8.9%. The inhibition was 36.7% in assay [7]; 5.18% in assay [8]; 31% in assay [9]; 8.02% in assay [10]; 35.1% in [11]; 7.84% in assay [12]. In addition, the inhibition in [13] amounted to 8.37%; in assay [14] it was 10.4%; in assay [15], 30.5%; in assay [16], 4.65%; in [17], 8.35%; in assay [18] it was 5.45%. Further, the inhibition was 8.06% in [19] and -0.99% in [20].
On to `CN(C)C(=O)O[C@H]1CN[C@H](C#Cc2cc3ncnc(Nc4ccc(OCc5cccc(F)c5)c(Cl)c4)c3s2)C1`, for which the inhibition was found to be 9.61% in assay [1]; 3.92% in assay [2]; 7.39% in assay [3]; 2.15% in assay [4]; 8.8% in assay [5]; 4.18% in assay [6]. In addition, the inhibition stood at 8.61% in assay [7]; 0.82% in assay [8]; 2.78% in assay [9]; 3.45% in assay [10]; 4.23% in [11]; 1.29% in assay [12]. In addition, the inhibition in assay [13] was determined as 2.35%; in [14], 3.51%; in assay [15], 3.5%; in [16] it was 2.1%; in assay [17], 4.55%; in assay [18], 2.81%. Also, the inhibition in assay [19] was 3%; in assay [20] it was -0.23%.
With `OCc1ccc(-c2nc(-c3ccccn3)c(-c3ccc4c(c3)OCO4)[nH]2)cc1`, the inhibition in assay [1] was found to be 11%; in assay [2], 6.24%; in [3] it was 11.7%; in [4] it was 3.67%; in assay [5], 12.5%; in [6] it was 6.01%. For the same molecule, the inhibition in assay [7] was determined as 4.97%; in [8], 1.15%; in assay [9] it was 2.87%; in [10], 5.21%; in assay [11], 6.4%; in assay [12], 5.12%. Further, the inhibition in assay [13] turned out to be 4.13%; in assay [14], 5.77%; in [15], 7.23%; in assay [16] it was 6.59%; in [17] it was 6.27%; in [18] it was 8.49%. Further, the inhibition is 4.84% in [19] and -1.45% in assay [20].
As for `c1ccc(Cc2nc3ccc(Nc4ncnc5ccccc45)cc3[nH]2)cc1`, the inhibition in assay [1] was determined as 11.6%; in assay [2] it was 5.89%; in assay [3] it was 11%; in assay [4], 4.08%; in [5] it was 7.02%; in [6], 4.04%. Further, the inhibition came to 8.14% in assay [7]; 0.75% in [8]; 6.22% in [9]; 4.28% in [10]; 10% in assay [11]; 2.72% in [12]. The inhibition was 2.98% in assay [13]; 4.23% in [14]; 9.55% in assay [15]; 4.48% in assay [16]; 8.56% in assay [17]; 5.09% in [18]. Besides, the inhibition in assay [19] is 8.29%; in assay [20], -0.58%.
Regarding `NS(=O)(=O)c1cccc(Nc2cc(-c3ccc(F)cc3)n[nH]2)c1`, the inhibition worked out at 8.81% in [1]; 3.89% in [2]; 3.74% in [3]; 0.7% in assay [4]; 0.46% in [5]; 4.31% in assay [6]. Moreover, the inhibition amounted to 16.5% in assay [7]; 1.41% in assay [8]; 4.93% in assay [9]; 16.9% in assay [10]; 69.9% in assay [11]; 5.05% in [12]. Besides, the inhibition is 3.82% in [13]; 14.6% in assay [14]; 59.5% in assay [15]; 8.09% in assay [16]; 16.1% in [17]; 7.41% in assay [18]. The values for the inhibition in [19] and in [20] were 13.4% and -0.02%, respectively.
For `COc1cccc(-n2ncc3c(N/N=C/c4ccc(S(C)(=O)=O)cc4)ncnc32)c1`, the inhibition was 28.4% in assay [1]; 9.58% in [2]; 42.4% in [3]; 0.72% in assay [4]; 12.2% in assay [5]; 6.63% in assay [6]. Also, the inhibition in assay [7] was determined as 16.3%; in assay [8], 0.47%; in assay [9], 0.9%; in [10], 16.2%; in assay [11], 59.4%; in assay [12] it was 1.79%. The inhibition in assay [13] came out at 1.58%; in assay [14] it was 13.4%; in [15] it was 50.3%; in assay [16], 1.66%; in assay [17], 4.3%; in assay [18], 0.59%. Moreover, the inhibition in assay [19] was 2.91%; in assay [20] it was 1.71%.
Take `CCn1c(-c2nonc2N)nc2c(C#CC(C)(C)O)nc(OCCNC)cc21`: the inhibition in assay [1] was 4.63%; in [2], 2.66%; in assay [3] it was 5.49%; in assay [4], -0.74%; in [5], 3.76%; in assay [6], 5.14%. In addition, the inhibition came to 8.89% in [7]; 0.49% in [8]; 3.15% in assay [9]; 3.57% in [10]; 6.25% in assay [11]; 3.55% in assay [12]. For the same molecule, the inhibition in assay [13] came to 3.92%; in [14] it was 5.45%; in [15], 5.87%; in [16], 3.15%; in assay [17] it was 6.97%; in assay [18], 5.27%. Further, the inhibition in assay [19] is 7.27%; in assay [20], -3.54%.
